Source: PubChem BioAssay
Most compounds without a hit are left out; they make up all but 1.4% or so of the library.
EPAC2 antag: blocks human EPAC2 exchange factor; 0.18% of 360,000 active; Q8WZA2; Potency, µM (series often up to 114 µM), hits mostly inhibitors; EPAC2 GEF exchange of Rap1B-BODIPY-GDP, fluorescence; note: nearly all actives have a fitted effect of over 45% in size
BRCA1 expr up: activators of BRCA1 expression; MCF7-BRCA1-FFLuc reporter, luminescence, 48 h; response scale: scaled: vehicle 0%, 10 µM genistein 100%; Potency, µM (series often up to 46.1 µM), usual class: activators; 1.1% of 380,000 active; note: nearly all actives have a fitted effect of over 80% in size
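Luminescence from a BRCA1-driven firefly luciferase in MCF7 cells was the read-out, taken 15 min after substrate addition following 48 h compound exposure at 37 °C. Data were normalized to a 10 microM genistein control and DMSO vehicle.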
USP1-UAF1 inh: inhibitors of human USP1/UAF1 deubiquitinase | O94782 | recombinant USP1/UAF1, Ub-Rhodamine cleavage fluorescence | Potency, µM (doses to about 57.1 µM), actives largely listed as inhibitors | 0.23% of 390,000 active; note: nearly all actives have a fitted effect of over 60% in size
Target sequence (O94782 whole entry, looked up): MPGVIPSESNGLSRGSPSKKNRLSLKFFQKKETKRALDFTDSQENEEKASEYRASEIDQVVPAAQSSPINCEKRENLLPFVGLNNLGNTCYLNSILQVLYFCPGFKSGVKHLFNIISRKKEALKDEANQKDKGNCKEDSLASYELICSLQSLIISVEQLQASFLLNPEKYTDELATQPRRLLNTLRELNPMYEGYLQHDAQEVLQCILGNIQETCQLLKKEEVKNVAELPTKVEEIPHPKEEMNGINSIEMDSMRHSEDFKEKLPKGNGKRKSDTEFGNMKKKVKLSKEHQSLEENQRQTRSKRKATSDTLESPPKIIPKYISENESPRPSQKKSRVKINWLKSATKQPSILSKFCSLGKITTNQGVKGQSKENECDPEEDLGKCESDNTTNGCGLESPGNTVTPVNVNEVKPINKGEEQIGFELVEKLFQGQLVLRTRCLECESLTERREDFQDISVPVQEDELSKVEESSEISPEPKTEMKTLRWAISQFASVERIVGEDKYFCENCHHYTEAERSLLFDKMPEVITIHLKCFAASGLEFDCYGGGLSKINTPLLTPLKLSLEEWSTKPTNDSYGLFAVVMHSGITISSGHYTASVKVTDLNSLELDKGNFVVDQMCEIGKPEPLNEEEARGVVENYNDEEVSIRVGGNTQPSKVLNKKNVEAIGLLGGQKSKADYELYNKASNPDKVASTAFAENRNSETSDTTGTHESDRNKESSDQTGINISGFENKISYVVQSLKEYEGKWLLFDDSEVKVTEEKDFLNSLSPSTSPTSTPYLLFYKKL
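Step one: compound is pinned into 1nM USP1/UAF1 in HEPES pH 7.8 buffer with TCEP. Step two: 15 min room-temperature incubation. Step three: Ub-Rho (150nM final) starts cleavage, tracked by fluorescence over six one-minute reads.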
EPAC1 antag: blocks human EPAC1 exchange factor; EPAC1 GEF assay, Rap1b-BODIPY-GDP exchange fluorescence; Potency, µM (doses to about 115 µM), hits mostly inhibitors; 0.14% of 360,000 active; note: nearly all actives have a fitted effect of over 50% in size
EPAC1 agonist: EPAC1 (human) agonism; Potency, µM (series often up to 154 µM), most hits filed as activators; EPAC1 agonist qHTS, biochemical assay; response scale: 100% = response to 6.5 mM cAMP; O95398; 0.073% of 360,000 active; note: nearly all actives have a fitted effect of over 60% in size
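Fluorescent GDP-exchange assay: 100 nM EPAC1 with 250 nM Rap1B preloaded with BODIPY-GDP and 50 uM GDP; compounds tested as concentration series, 5 min at room temperature, then read every 5 min for 30 min (ex 480/em 540 nm); normalized to 6.5 mM cAMP.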
EPAC2 agonist: EPAC2 (human) agonism; EPAC2 activation, biochemical qHTS; response scale: 100% = 6.5 mM cAMP response; Potency, µM (series often up to 154 µM), most hits filed as activators; 0.079% of 360,000 active; AID 720711; note: nearly all actives have a fitted effect of over 50% in size
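Compounds were titrated in qHTS against a Rap1B-BODIPY-GDP (250 nM) complex with EPAC2 (100 nM) and GDP (50 uM). BODIPY-GDP release tracked at 480/540 nm over 30 min at room temperature, normalized to 6.5 mM cAMP.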
Of the large screens only hits and unclear results are named; the others gave an inactive call. Calls come from the whole dose curve; as a rule, active = well fitted curve in the direction sought with a large enough effect; inconclusive = small, poorly fitted or top-dose-only effect, or another doubt; inactive = no such curve, though single readings can be large; an effect the other way counts as inactive or inconclusive.

COc1ccc(NC(=O)NC(C)(C(F)(F)F)C(F)(F)F)cc1	none
CC(=O)Nc1ccc(NC(=O)CN(C)S(=O)(=O)c2ccc3ccccc3c2)cc1	none
Cc1nn(-c2ccccc2)c(C)c1/C=C/C(=O)OCC(=O)Nc1ccc(S(N)(=O)=O)cc1	none
CCOC(=O)c1ccc(/[N+]([O-])=C/c2ccccc2)cc1	BRCA1 expr up inconclusive
Cc1cccc(Nc2ncc3c(n2)CC(c2ccco2)CC3=O)c1 (stereo not given)	none
CN1C(=O)/C(=C\c2ccccc2F)Sc2ccc(C(=O)NC3CCN(Cc4ccccc4)CC3)cc21	none
CSCC[C@H](NC(=O)[C@@H]1Cc2ccccc2CN1)C(=O)Nc1ccc2c(c1)OCCO2	BRCA1 expr up 11.2µM
CCCCNC(=S)N1CCN(c2nc3ccccc3s2)CC1	none
CC1([N+](=O)[O-])COC(c2cccc3ccccc23)OC1 (stereo not given)	none
N#Cc1c(NC(=O)c2ccc(Br)o2)n(-c2ccccc2)c2nc3ccccc3nc12	EPAC2 antag inconclusive, USP1-UAF1 inh 6.3µM, EPAC1 antag inconclusive
CCCCc1ccc(NC(=O)CC(C)(C)C)cc1	BRCA1 expr up 13µM
CCOC(=O)CN1C(=O)S/C(=C/c2ccc3c(c2)n(C)c(=O)n3C)C1=O	BRCA1 expr up 5.01µM
CCCCN(Cc1ccccc1)c1ncnc2nc[nH]c12	EPAC2 antag inconclusive, BRCA1 expr up 13µM
CN(c1ccccc1)c1ccc(/C=C(\CCC(=O)O)c2nc3ccccc3s2)cc1[N+](=O)[O-]	EPAC2 antag 79µM, EPAC1 antag inconclusive
CC(=O)Oc1ccc(/C=N/NC(=S)Nc2ccccc2)cc1	BRCA1 expr up 11µM
Cc1ccc(S(=O)(=O)NN2C(=O)/C(=C/c3ccccn3)SC2=S)cc1	none
O=C(NCCSc1ccccc1)c1ccccc1Cl	BRCA1 expr up 2.8µM
O=C(O)c1ccc(S(=O)(=O)/N=C2\C=C(Nc3ccccc3F)C(=O)c3ccccc32)cc1	EPAC2 antag inconclusive, USP1-UAF1 inh 2.5µM, EPAC1 antag 22µM
CC[C@@]1(O)C(=O)OCc2c1cc1n(c2=O)Cc2cc3c(CN(C)C)c(O)ccc3nc2-1	USP1-UAF1 inh 25µM, EPAC1 agonist inconclusive, EPAC2 agonist inconclusive
Cc1nnc(SCC(=O)NC(=O)Nc2ccc3c(c2)OCCO3)n1N	BRCA1 expr up 10µM
O=C1c2cccc3c(N4CCCCC4)ccc(c23)C(=O)N1c1cccc(O)c1	USP1-UAF1 inh inconclusive, EPAC1 agonist inconclusive, EPAC2 agonist 100µM
COc1cc(OC)c(NC(=O)Cn2c(=O)cc(C)c3c(C)nn(-c4ccc(C)cc4)c32)cc1Cl	none (no result: EPAC2 antag, BRCA1 expr up, EPAC1 antag, EPAC1 agonist, EPAC2 agonist)
O=c1cc(-c2ccccc2F)oc2ccccc12	BRCA1 expr up 13µM
O=C(CCSc1ccc(Cl)cc1)N1CCCCCC1	BRCA1 expr up 13µM
COc1ccc(OC)c2c(/C=C/c3ccc(N(C)C)cc3)ccnc12	none (no result: EPAC2 antag, USP1-UAF1 inh, EPAC1 antag, EPAC1 agonist, EPAC2 agonist)
COC(=O)c1cnc(SCc2ccc(Cl)cc2)n1C	BRCA1 expr up 11.2µM
O=[N+]([O-])c1ccccc1/C=C/C=N/N1CCCCC1	BRCA1 expr up 2.8µM
Cc1ccc(N(CC(=O)N2CCCCCC2)S(C)(=O)=O)cc1Cl	none
CN(Cc1ccco1)c1ncnc2ccc(-c3ccc4c(c3)OCO4)cc12	EPAC2 antag inconclusive (no result: USP1-UAF1 inh)
O=C(COc1ccc2ccccc2c1)Nc1cccc(C(=O)Nc2ccccc2C(=O)O)c1	EPAC1 antag 45µM
CC(C)C[C@@H](CN1CCC[C@H]1CN1C(=O)C(=O)NC[C@@H]1Cc1ccc(O)cc1)N1C[C@H](Cc2ccc(O)cc2)N(CC2CCCCCC2)C(=O)C1=O	EPAC1 antag inconclusive (no result: USP1-UAF1 inh)
Fc1ccc(-n2nnc(-c3ccccc3)n2)cc1	none
CCCC(=O)Nc1ccc(C(=O)COC(=O)C2CC2C)cc1 (stereo not given)	BRCA1 expr up 11.2µM
COCC1CCCCN1C(=O)c1cccc(OC2CCN(C(=O)C3CC3)CC2)c1 (stereo not given)	none
CC(C)(C)c1ccc(S(=O)(=O)N2CCN(C(=O)C3CCC3)CC2)cc1	none
O=c1c2cc(-c3ccccc3)sc2ncn1-n1cccc1	BRCA1 expr up 2µM, EPAC1 antag inconclusive
CC(C)[C@H](NC(=O)c1c(F)cccc1F)C(=O)OCC(=O)NNC(=O)c1ccccc1	none
O=C(NC(=S)Nc1ccccc1)c1cccs1	BRCA1 expr up 5.6µM
COc1cccc(COC(=O)c2ccc3c(c2)NC(=O)C(C)S3)c1OC (stereo not given)	none
COc1cccc(-c2csc(NC(=O)Oc3ccccc3)n2)c1	BRCA1 expr up 10µM
COC(=O)c1ccccc1NC(=O)C1CCCN(C(=O)c2cnn(-c3ccc(F)cc3)c2-n2cccc2)C1 (stereo not given)	none (no result: EPAC2 antag, EPAC1 antag, EPAC1 agonist, EPAC2 agonist)
Cc1ccc(NC(=O)CSc2ncccn2)c([N+](=O)[O-])c1	BRCA1 expr up 11µM
CC(=O)Nc1ccc(CN2C(=O)C(C)ON=C2c2ccccc2-c2ccco2)cc1 (stereo not given)	none (no result: USP1-UAF1 inh)
COCCCn1c(=O)c2sccc2n(Cc2ccc(C)cc2)c1=O	none
CC(c1ccccn1)N(C)C(=O)c1ccc2nc(Cc3ccccc3F)oc2c1 (stereo not given)	BRCA1 expr up 11µM
CCC1(c2ccccc2)NC(=O)N(CC(=O)Nc2ccc3c(c2)CCC3)C1=O (stereo not given)	none
O=C(CSc1nnc2ccccn12)Nc1ncc(Cl)cc1Cl	BRCA1 expr up 10µM
COC(=O)c1cccc(NC(=O)/C=C/c2ccc([N+](=O)[O-])cc2)c1	none
COc1ccccc1N1CCN(/N=C\c2ccccc2)CC1	BRCA1 expr up inconclusive
Cc1cc(C(=O)CN2C(=O)NC3(CCCCC3C)C2=O)c(C)n1Cc1cccs1 (stereo not given)	BRCA1 expr up 4.5µM
COc1ccc(NC(=O)NNC(=O)C(C)Oc2ccc(C(C)C)cc2)c(OC)c1 (stereo not given)	none
Cc1ccc(SCC(=O)Nc2ccccc2C(=O)O)cc1	BRCA1 expr up 4.47µM
O=c1oc2cc(O)ccc2cc1-c1nc2ccccc2o1	EPAC1 agonist 63µM, EPAC2 agonist inconclusive (no result: USP1-UAF1 inh)
COc1cc2c(NC3CCN(C)CC3)nc(N3CCCN(C)CC3)nc2cc1OCC1CCNCC1	none (no result: EPAC2 antag, USP1-UAF1 inh, EPAC1 antag, EPAC1 agonist, EPAC2 agonist)
